This is an account of results in PubChem BioAssay (NCI).

Among the test systems are T-47D breast; BT-549 breast; MDA-MB-435 melanoma; SW-620 colon; HCT-116 colon; HCC-2998 colon; KM12 colon; MDA-MB-468 breast; MCF7 breast.
Test in all cases: NCI-60 one-dose screen, 48 h (100 = growth as untreated, 0 = no growth, -100 = all killed)
Conditions in all cases: 10 µM

“And” between values parts separate entries of the source, which are not always exact repeats. Equal values may be shown once. Compounds without any hit were thinned out: in the full panel of roughly 83,000, 20% have a hit.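 Plates (96-well) were seeded with cells, treated with compound at one concentration, and incubated for 48 hours before percent growth was determined.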 Unmarked numbers belong to inactive results. The source made the active and inactive calls. How the source made its calls: active means growth percent below 10; inactive means the rest.

As for `N#Cc1ccc(NC(=O)CSc2ccc(-c3ccc(Br)cc3)nn2)cc1`, the growth is 46.9% with T-47D breast; 70.5% with BT-549 breast; 65.1% with MDA-MB-435 melanoma; 91.1% with SW-620 colon; 64% with HCT-116 colon; 92.9% in the experiment on HCC-2998 colon. Moreover, the growth in the experiment on KM12 colon was 76.7%; with MDA-MB-468 breast, 62.5%.

Turning to `COc1ccc2c(c1)N=C(C(=O)O)/C2=C/c1sc(Nc2ccc(O)cc2)nc1O`, the growth in the experiment on BT-549 breast is 55.4%; with MDA-MB-435 melanoma it was 8.85% (active); in the experiment with SW-620 colon it was 74.7%; with MCF7 breast, 27.9%; in the experiment with HCT-116 colon it was 64.7%; with HCC-2998 colon it was 74.7%. The growth was 57.9% in the experiment on KM12 colon and 12.3% in the experiment with MDA-MB-468 breast.

For `O=C(c1ccc(Cl)cc1)C1[C@H](c2ccc(Br)cc2)[C@@H](c2ccccc2)NC12C(=O)Nc1ccc(Cl)cc12` (some centres undefined), the growth in the experiment with T-47D breast is 8.01% (active); in the experiment with BT-549 breast it was -57.1% (active); with MDA-MB-435 melanoma, -84.9% (active); in the experiment with SW-620 colon, -76.4% (active); with HCT-116 colon, 5.1% (active); in the experiment on HCC-2998 colon, -94.9% (active). Moreover, the growth was -26.6% (active) in the experiment on KM12 colon and -90% (active) in the experiment on MDA-MB-468 breast.

For `O=C(Nc1nc2ccc([N+](=O)[O-])cc2s1)Nc1cc(Cl)ccc1I`, the growth was -25.9% (active) with T-47D breast; -87.2% (active) in the experiment with BT-549 breast; -52.1% (active) in the experiment on MDA-MB-435 melanoma; -50.3% (active) in the experiment with SW-620 colon; -78.8% (active) in the experiment on HCT-116 colon; -41.6% (active) with HCC-2998 colon. In addition, the growth with KM12 colon is -48.7% (active); in the experiment on MDA-MB-468 breast, -43.5% (active).

On to `N#Cc1c(NC(=O)c2ccc(C(F)(F)F)cc2)sc2c1CCC(=O)C2`, for which the growth is -36.9% (active) in the experiment with T-47D breast; -80.6% (active) with BT-549 breast; -41.4% (active) with MDA-MB-435 melanoma; -63% (active) with SW-620 colon; -46.3% (active) in the experiment with HCT-116 colon; -96.7% (active) in the experiment on HCC-2998 colon. In addition, the growth in the experiment with KM12 colon is -36.3% (active); in the experiment with MDA-MB-468 breast it was -71% (active).

Regarding `Brc1ccc(N/N=C/c2c[nH]c3ccccc23)nc1`, the growth was 25.7% in the experiment with T-47D breast; -2.29% (active) with BT-549 breast; 30.4% in the experiment with MDA-MB-435 melanoma; 20.8% in the experiment on SW-620 colon; 6.45% (active) in the experiment on HCT-116 colon; -1.13% (active) in the experiment with HCC-2998 colon. The growth in the experiment on KM12 colon was 0.217% (active); in the experiment with MDA-MB-468 breast it was -35.5% (active).

Regarding `COC[C@@H](CC(C)C)N=C1N/C(=C\c2ccc3ncsc3c2)C(=O)N1C`, the growth in the experiment with T-47D breast was -7.71% (active); with BT-549 breast it was 7.17% (active); in the experiment with MDA-MB-435 melanoma, 22.1%; in the experiment with SW-620 colon, 2.99% (active); in the experiment with HCT-116 colon, 14.5%; in the experiment with HCC-2998 colon it was 5.06% (active). In addition, the growth with KM12 colon was 9.52% (active); in the experiment with MDA-MB-468 breast it was -5.24% (active).

With `O=c1cc(-c2ccccc2)oc2cc(OCCCNCc3ccccc3)cc(O)c12`, the growth in the experiment on T-47D breast was -64.7% (active); in the experiment on BT-549 breast it was 46.8%; in the experiment on MDA-MB-435 melanoma it was -44.2% (active); with SW-620 colon, -13.8% (active); in the experiment on HCT-116 colon, -68.7% (active); in the experiment on KM12 colon, -38.3% (active).

With `O=c1c2ccccc2nc(COc2ccccc2)n1/N=C/c1ccc(N2CCOCC2)cc1`, the growth is 92.9% in the experiment on T-47D breast; 76.8% in the experiment with BT-549 breast; 99.3% in the experiment on MDA-MB-435 melanoma; 97.6% in the experiment on SW-620 colon; 52.5% in the experiment on HCT-116 colon; 99.2% with HCC-2998 colon. In addition, the growth was 90.7% in the experiment on KM12 colon and 117% in the experiment on MDA-MB-468 breast.

Regarding `NC1=NC(c2ccccc2Cl)N=C(Nc2nn[nH]n2)N1` (centres undefined), the growth is 99.1% in the experiment with T-47D breast; 107% with BT-549 breast; 102% in the experiment with MDA-MB-435 melanoma; 106% in the experiment on SW-620 colon; 103% in the experiment on HCT-116 colon; 104% with HCC-2998 colon. In addition, the results for the growth with KM12 colon and with MDA-MB-468 breast were 100% and 103%, respectively.

In the case of `Cc1ccc(-c2nc3ccc(C(=O)N=Nc4c(O)[nH]c5ccc([N+](=O)[O-])cc45)cc3[nH]2)cc1`, the growth in the experiment with T-47D breast was 51.8%; in the experiment with BT-549 breast it was 98.7%; in the experiment on MDA-MB-435 melanoma it was 62.6%; in the experiment with SW-620 colon, 42.2%; with HCT-116 colon, 12.7%; with HCC-2998 colon it was 54%. The growth in the experiment with KM12 colon was 104%; in the experiment with MDA-MB-468 breast, 59%.

Consider `NC(=Nc1ccc(OCCCCCCCCn2ccnn2)cc1)c1ccccc1`, for which the growth was 40% with T-47D breast; 56.6% in the experiment with BT-549 breast; 32.4% with SW-620 colon; 13.8% with MCF7 breast; 23.8% with HCC-2998 colon; 18.2% in the experiment with KM12 colon. Also, in the experiment with MDA-MB-468 breast, the growth was 24%.

Take `O=C(Cn1cc(CSc2nnc3oc4ccccc4n23)nn1)Nc1cccc(Cl)c1`: the growth in the experiment with T-47D breast is 45.2%; with BT-549 breast it was 83.1%; in the experiment with MDA-MB-435 melanoma, 74.4%; with SW-620 colon, 103%; in the experiment on HCT-116 colon it was 71.8%; in the experiment with KM12 colon it was 70.6%. Also, the growth with MDA-MB-468 breast is 37.7%.

With `CC(C)Sc1nc(NC2CC2)c(C#N)c(-c2ccccc2)n1`, the growth with T-47D breast is 92.7%; in the experiment on BT-549 breast, 91.2%; with MDA-MB-435 melanoma, 98.6%; in the experiment on SW-620 colon it was 100%; in the experiment with HCT-116 colon, 46.7%; in the experiment on HCC-2998 colon, 97%. Moreover, the growth with KM12 colon was 94.7%; with MDA-MB-468 breast it was 80.4% and 99.9%.

For the compound `O=C(NO)c1ccc(-c2nc3ccc4[nH]ncc4c3c3c2CCCC3)cc1`, the growth is -50.2% (active) in the experiment with BT-549 breast; -78.1% (active) in the experiment on MDA-MB-435 melanoma; 1.77% (active) in the experiment with SW-620 colon; -20.8% (active) with MCF7 breast; 2.92% (active) in the experiment on HCT-116 colon; -67.4% (active) with HCC-2998 colon. In addition, the results for the growth in the experiment on KM12 colon and with MDA-MB-468 breast were -28.3% (active) and -90.3% (active), respectively.

`COC1=C[C@@]23CCC(=O)N2CCc2cc4c(cc2[C@H]3[C@H]1OC(=O)C(C)(C)O)OCO4`: the growth was 98.9% in the experiment on BT-549 breast; 98.4% in the experiment on MDA-MB-435 melanoma; 105% in the experiment with SW-620 colon; 92.7% in the experiment on MCF7 breast; 101% in the experiment on HCT-116 colon; 103% with HCC-2998 colon. The growth is 101% with KM12 colon and 91.5% in the experiment on MDA-MB-468 breast.
